A selection: hits, their analogues and other compounds. The true share with any hit is near 1.3%.
KCNH2 3.1 inh – inhibitors of human KCNH2 3.1 potassium channel isoform. 340,000 compounds, 0.95% hits. activity change, % (tested at about 1.8 µM). U2OS KCNH2 3.1, thallium flux FluxOr; active compounds read low;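 active = maximum activity change below -70%; inconclusive = maximum activity change from -70% to -50%; inactive = maximum activity change above -50%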;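 note: thallium influx rate constant from kinetic fluorescence after stimulation buffer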
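We transduce U2OS cells with the mutant 3.1 virus, culture them overnight, load FluxOr with Red40 quencher for 45 min, then add stimulation buffer and read kinetically for 2 min to derive a normalized rate constant.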
TRPV1 ag – activates the human vanilloid receptor TRPV1; 320,000 compounds, 0.19% hits; activation, % at 8.33 µM; Q8NER1; TRPV1-expressing cells, Fluo-8 calcium influx, agonist mode; in the data active = activation above about 80%; inconclusive = between about 30% and that limit
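Cells expressing TRPV1 were dye-loaded with Fluo-8 and read kinetically: 10 s baseline, 3 min after compound (agonist portion), then 2 min after EC20 capsaicin (allosteric enhancer portion). Calcium-bound dye fluorescence at 480/520 nm.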
TRPV1 potentiator – potentiators of human vanilloid receptor 1 (TRPV1); Q8NER1; TRPV1-expressing cells, Fluo-8 calcium influx, capsaicin EC20 potentiation; potentiation, % at 8.33 µM; 320,000 compounds, 0.02% hits; AID 540277; in the data active = potentiation above about 80%; inconclusive = between about 30% and that limit
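Cells expressing TRPV1 were dye-loaded with Fluo-8 and read kinetically: 10 s baseline, 3 min after compound (agonist portion), then 2 min after EC20 capsaicin (allosteric enhancer portion). Calcium-bound dye fluorescence at 480/520 nm.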
hERG WT inh – KCNH2 (human, wildtype) channel inhibition; U2OS, BacMam KCNH2, thallium flux FluxOr; active compounds read low; activity change, % at 1.84 µM; 340,000 compounds, 0.37% hits;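 active = maximum activity change below -70%; inconclusive = maximum activity change between -70% and -50%; inactive = maximum activity change above -50%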
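U2OS cells transduced with wild-type KCNH2 virus are loaded with FluxOr dye for 45 min, and thallium flux is measured in kinetic reads before and after stimulation buffer. Rate constants are normalized to DMSO controls.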
A number is an active result; . = inactive; ? = inconclusive; / = no result given.

SMILES	KCNH2 3.1 inh	TRPV1 ag	TRPV1 potentiator	hERG WT inh
C=C1CCN([C@@H](CC(C)C)C(=O)NCc2ccc(Cl)cc2)S(=O)(=O)c2ccccc21	.	/	/	.
CCOc1ccc(N2CC(C(=O)Nc3ccc(N4CCOCC4)cc3)CC2=O)cc1 (stereo unspecified)	.	.	.	-104
Cc1occc1C(=O)N1CCC2(CCCN(Cc3ccc(F)c(F)c3)C2)C1 (stereo unspecified)	.	.	.	.
CCN1C2=NCCCN2c2ccccc21	.	.	.	.
CC(C)CCN1CCN(Cc2cccn2-c2nccs2)CC1CCO (stereo unspecified)	.	.	.	.
C=CCOc1ccc(C2=NOC(C(=O)Nc3ccc4c(c3)OCCO4)C2)cc1OC (stereo unspecified)	.	.	?	-189.4
Cc1cccc2c1-c1sc(C(=O)NCCCN3CCC(C)CC3)cc1CO2	-75	.	.	.
COCCn1cnnc1SCC(=O)Nc1sc2c(c1C#N)CCC2	.	.	.	.
O=C(Cc1ccc(F)cc1)NCCc1ccc(F)cc1	.	.	.	.
COc1ccccc1NC(=O)Cn1cc(C#N)c2ccccc21	.	.	.	-254
COc1ccc(C2CC(c3ccc(Br)cc3)=NN2C(=O)CN2CCCC2)cc1 (stereo unspecified)	-83	.	.	.
C=C1CCN([C@@H](CC(C)C)C(=O)NCCC(C)C)S(=O)(=O)c2ccccc21	-75	/	/	.
CN/N=C(\Cc1nc2ccccc2[nH]1)c1ccc([N+](=O)[O-])cc1	-75	.	.	?
CC(C)(C)c1ccc(OCCCC(=O)N2CCOCC2)cc1	.	84.8	.	/
N#Cc1ccccc1OCC(=O)Nc1cc(S(=O)(=O)N2CCCCC2)ccc1N1CCOCC1	.	/	/	.
O=[N+]([O-])c1ccccc1N/N=C/c1ccccc1	-83	.	.	.
COc1ccc(OC)c(NC(=O)c2cccc(N3C(=O)C4C5C=CC(C6CC56)C4C3=O)c2)c1 (stereo unspecified)	.	.	.	-167
COc1ccc(-n2ncc3c(NCCCN4CCOCC4)ncnc32)cc1	.	.	.	.
COc1ccc(C)cc1NC(=O)COC(=O)CCC(=O)c1cccs1	.	.	.	.
CCOc1ccc(CNc2ccc3c(c2)ncn3C)cc1	.	.	.	.
O=C(Nc1cccnc1)c1ccc2snnc2c1	-125	?	.	-151
COc1ccc(CC(=O)N2CCN(C(=O)Cc3ccc(OC)c(OC)c3)CC2)cc1OC	.	/	/	.
O=C(NC1CCCCC1)c1cc(-c2cccs2)on1	-71	.	.	.
Cc1ccc(-c2cc(C(=O)Nc3cnn(C45CC6CC(CC(C6)C4)C5)c3)no2)cc1	.	.	.	.
Cc1cccc([C@@H](NC(=O)OC(C)(C)C)C(=O)OC(C)(C)C)c1	.	?	.	.
SMILES	KCNH2 3.1 inh	TRPV1 ag	TRPV1 potentiator	hERG WT inh
COc1ccc(CN2C(=S)NC(C)(C)CC2(C)O)cc1 (stereo unspecified)	.	.	.	-141.7
O=C(NCC(=O)N1CCCCCCC1)c1ccc(Br)o1	.	.	.	.
CC(=O)Nc1ccc(N2CCCC(C)C2)c([N+](=O)[O-])c1 (stereo unspecified)	.	.	.	.
C#CCN(CC=C)C(=O)c1ccc2nc(C3CCCCC3)oc2c1	.	.	.	.
CCCC(=O)OCC(=O)Nc1cc([N+](=O)[O-])ccc1OC	.	.	.	.
CC1CN(C(=O)c2cccc(S(=O)(=O)N3CCN(c4ccccc4)CC3)c2)CC(C)O1 (stereo unspecified)	.	.	.	.
Cn1cnnc1SCC(=O)Nc1sc2c(c1C(N)=O)CCC2	.	.	.	-284
Nn1c(-c2ccccn2)nnc1-c1ccccn1	.	.	?	.
COc1cccc(/C=C2\SC(N3CCC(C)CC3)=NC2=O)c1OC	.	93	.	.
O=C(CN1CCN(Cc2ccccc2)CC1)Nc1ccc(Br)cc1	-84	.	.	.
Cc1ccsc1CN(C)CC(=O)NCC(=O)Nc1ccc(F)c(F)c1F	.	/	/	.
COc1ccc(OC)c(/C=N/NC(=O)c2[nH]ncc2Br)c1	.	.	.	.
O=C(CCC(=O)Nc1ccccc1)N/N=C/c1cccnc1	.	.	.	.
Cc1ccc(-n2cccn2)c(CN2CCC(CO)(CCc3ccccc3)CC2)c1	-96	.	.	.
COc1ccc(C2=NN(C(=O)CCC(=O)O)C(c3ccccc3)C2)cc1 (stereo unspecified)	.	.	.	.
CCN1CCN(c2ccc(NC(=O)COc3ccc(Cl)cc3C)cc2)CC1	.	/	/	.
OC(COc1ccc(Br)cc1)CN1CCC(Cc2ccccc2)CC1 (stereo unspecified)	-104	.	.	-117
COc1ccccc1C(=O)Nc1ccnn1C1CCN(C/C=C/c2ccccc2)CC1	-107	.	.	-121
CCCCN1CCc2c(c3ccccc3n2Cc2ccccc2)C1	-94	.	.	?
Cc1cc(C)nc(/N=C(\N)Nc2cccc(OCc3ccccc3)c2)n1	?	.	.	.
COc1ccccc1N1CCN(C/C(C)=C/c2ccccc2)CC1	-97.9	.	.	.
COc1cc(OC)cc(C(=O)NCC(=O)Nc2ccc(-c3ccccc3)cc2)c1	-82	.	.	.
COc1cc(CNCCc2c[nH]c3ccccc23)ccc1OCc1ccccc1F	-79	.	.	.
COc1cccc(C2C(C#N)=C(N)OC(C(C)(C)C)=C2C#N)c1 (stereo unspecified)	-189	.	.	.
COc1ccccc1/C=C1\SC(N2CCC(C)CC2)=NC1=O	.	?	.	.
SMILES	KCNH2 3.1 inh	TRPV1 ag	TRPV1 potentiator	hERG WT inh
CCC/C(C(=O)NCCO)=C1/c2ccccc2C(=O)N1c1ccccc1	.	/	/	.
COc1ccc(C)cc1NC(=O)C1CCCN(S(=O)(=O)c2cccnc2)C1 (stereo unspecified)	.	.	.	.
Clc1ccc(CN2C3=NCCCN3c3ccccc32)cc1Cl	-104.3	.	.	-84.7
Cc1ccc(S(=O)(=O)N2C=CC(C(F)(F)F)=NCC2)cc1	.	.	.	-76
Cc1ccccc1C(=O)c1cccn1CC(=O)NCCCN1CCCCC1	.	.	.	.
CC(C)C[C@@H](COc1ccccc1)N1CCN(CCc2ccccc2)CCC1=O	-96	.	.	.
O=C(Cc1nc2ccccc2[nH]1)c1ccc(Cl)cc1	.	.	?	.
CCC(C)CCN1C(Nc2ccccc2)=NC[C@@H]1Cc1ccccc1 (stereo partly specified)	.	.	.	.
COc1ccc(C(=O)NNC(=O)CSc2nnc(C3CC3)n2C)cc1	.	.	.	.
CN(C)CCCN1C(=O)c2cccc3c(Br)ccc(c23)C1=O	.	.	?	.

Screens: PubChem BioAssay, National Center for Advancing Translational Sciences (NCATS)
